From the supplement of paper PMC6555819

Tested on: VDR:RXRa (NR concentration 270 nM, RXRa partner concentration 90 nM)
Experiment: PBM binding z-score (relative to random genomic background probes); higher = stronger binding; sequences stand for … in GC…GCGATTGACAGCGTAGAATGAAGG
Protocol: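 Protein-binding microarray (Agilent 4x180K custom design, double-stranded 60-nt probes: 5' GC cap, 34-nt variable region, 24-nt constant primer region; full probe sequence given). Purified or IVT nuclear receptor:RXRα heterodimers (3:1 NR:RXRα, mostly 270:90 nM) or homodimers were incubated for 1 h in PBS with 2% milk and no ligand, then detected with Alexa488 antibodies. Fluorescence from o1-orientation probes (~5 replicates averaged) was converted to z-scores against 500 random hg19 background probes. Variable regions are seed direct-repeat (DR0–DR5) sites, all their single-nucleotide variants and half-site ablations.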

Sequence | PBM binding z-score
TAGCCTAGGTCATTGGGCCAGTATAGTACGCATC | 2.11
ACTAGTTGCTCAGCTGAGGTCACACACAATTCGG | 3.65
AGAATGAGGTTAACAAAGATCAGGGAAACGCTTG | 1.71
CGAACTAAGTCAAAGGACAGTGAAAGGCGACGTA | -0.259
AATACAGGGTCATTAGGCCAGAGTAGGTACGAAT | 4.61
AGTCAAATTTCACTAGGTAACGTAAGATTCAGCT | 0.337
CTATGTAGGTTAAGGGGGTCAATCAGTTTGAAAG | 7.09
CAAACTAGGTCAAAGGTCAAGGTCGAGCCAACCA | 6.86
CGAACTAGGTCATAGGACAGTGAAAGGCGACGTA | 1.47
CGAACTAGGGCAAAGGACAGTGAAAGGCGACGTA | -0.612
CGAATTAGGTCACCAGGACAGTGAAGAGGTTGGA | 2.06
CCGACGGGGGCAGAAAGGTTACCATACCATCCGG | 4.49
TCGAGTAGGTTATGGGGGCATTCAGGGATGAAGA | 3.34
CCGAGTAGGCTACGAGGGGGCATTCAGTGCGAAT | 3.16
CGTCTAAGGTCAAGGTCAGTGAAAGAGACTCGAA | 5
TCTAGTTGGTTACGGAGGTCACACACGACGGGTA | 4.27
GCTGCTAGGTCAACTGATGGTCAGCTAAAGCTCG | 1.47
ACTTACGGGTCAAGGAGGTTATAGCACGCGTATA | 6.7
TCGAGCAGGTTACGGGGGCATTCAGGGATGAAGA | 3.86
TCGAGGAGGTTACGGGGGCATTCAGGGATGAAGA | 5.08

Sequence | PBM binding z-score
CTAACTAGGTCACAGAGGTCAAAGTCCGTGCGTA | 8.06
CCGAGTAGGATACGAGGGGGCATTCAGTGCGAAT | 3.32
CTATGTAGGTTAAGGGGGTCATTCGGTTTGAAAG | 7.56
CGAACTAGGTGAAAGGACAGTGAAAGGCGACGTA | -0.353
CGTCCAAGGTCAATGCGAGGTCAGTGAAAGCATT | 6.22
ACTCGGAGGACAAACGTCAGAGCTACGCCAGTGA | -0.401
CTATGTAGGTTAAGGGGGTGATTCAGTTTGAAAG | 3.99
AGAATGAGGTTAGCAAAGATCAGGGAAACGCTTG | 0.322
CCGAGTAGGTTACGAGGGGGCATTAAGTGCGAAT | 5.39
TCTGCTAGGTCAGTTGGGCAGCTAACGAGCTGCC | -0.0977
GCTGCTAGGTCAGGTTGGTCTGCTAACGGGTACG | 0.509
CCGAGTAGGTTACGAAGGGGCATTCAGTGCGAAT | 3.08
CGTCCAAGGTCAACAGGTCAGTGAAAGCGACGTG | 5.16
CCTAGATGGTCAGGAGGTCACACACCGGATATGA | 3.76
CGAACTAGGTCAAAGGTCAGTGAAAGGCGACGTA | 5.88
CCGAGTATGTTACGAGGGGGCATTCAGTGCGAAT | 4.06
CCGAGTAGGTTACGAGAGGGCATTCAGTGCGAAT | 4.33
CGAACTAGGTCAAAGGACAGTGTAAGGCGACGTA | 1.58
TCTAGTTGGTCAAAGGTCTCACACTCGAAATGCG | 1.42
CTATGTAGGTTAAGGGGGTCATGCAGTTTGAAAG | 7.13
